18 molecules from PubChem BioAssay (EPA / NIEHS) can be followed below.

Where “and” joins values, the source holds several entries; their conditions need not be identical. Identical values can stand only once. The source holds several records for some structures; these can differ, active in one and inactive in another. Calls of active or inactive are those of the source. How the source made its calls: active means hit-call score of the fitted dose curve at least 0.9, where 1 is the maximum; inactive means score below 0.9.

A short description of the assay: ATG_PBREM_CIS: Attagene CIS-FACTORIAL HepG2 Assay for human Phenobarbital-responsive Enhancer Module (PBREM) (AID 2282955). The settings on record: HepG2 PBREM cis-reporter, Attagene multiplexed transcription; actives raise or lower the signal. The gist of the method: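 Reporter mRNA read by RT-PCR, 6-FAM primer extension, HpaI digestion and capillary electrophoresis. Transfected HepG2 cells, 24 h compound exposure. Gain or loss of signal fitted bidirectionally relative to DMSO baseline.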
As for `COc1nc(NC(C)C)nc(NC(C)C)n1`, the outcome was inactive.
As to `Oc1ccccc1-c1ccccc1`, the result was inactive.
In the case of `COc1nc(C)nc(NC(=O)NS(=O)(=O)c2ccccc2Cl)n1`, the result was inactive.
Take `CCOC(=O)CC(SP(=S)(OC)OC)C(=O)OCC` (configuration not stated): the result was inactive.
The same measure, in the same setting: then `CCCCC(CC)COC(=O)c1ccccc1C(=O)OCC(CC)CCCC` (configuration not stated), with “inactive”; and `COc1nc(C)nc(NC(=O)NS(=O)(=O)c2ccccc2CCC(F)(F)F)n1`, with “inactive”; and `COc1ccc(C(c2ccc(OC)cc2)C(Cl)(Cl)Cl)cc1`, with “inactive”.
Regarding `CNC(=S)S`, the result was inactive.
On the same count and under the same terms, then `COP(=S)(OC)Oc1nc(Cl)c(Cl)cc1Cl`, with “inactive”.
Broadly, the AC50 is the midpoint of the concentration-response curve, whichever way the signal moves. In the case of `COC(=O)N(OC)c1ccccc1COc1ccn(-c2ccc(Cl)cc2)n1`, the AC50 was 1.67 µM (active).
Consider `N#Cc1nn(-c2c(Cl)cc(C(F)(F)F)cc2Cl)c(N)c1S(=O)C(F)(F)F` (configuration not stated), for which the AC50 is 19.4 µM (active) and the outcome was inactive.
For `C=CCC1=C(C)[C@@H](OC(=O)[C@@H]2[C@@H](C=C(C)C)C2(C)C)CC1=O`, the AC50 was 5.59 µM (active).
In the case of `CCCC1COC(Cn2cncn2)(c2ccc(Cl)cc2Cl)O1` (configuration not stated), the AC50 was 50 µM (active) and the outcome was inactive.
Take `CO/C=C(/C(=O)OC)c1ccccc1Oc1cc(Oc2ccccc2C#N)ncn1`: the result was inactive.
`CON(C)C(=O)Nc1ccc(Cl)c(Cl)c1`: the AC50 was 31.9 µM (active) and 27.2 µM (active); the outcome was inactive.
Consider `CCCCNC(=O)n1c(NC(=O)OC)nc2ccccc21`, for which the result was inactive.
As for `CCCCOC(=O)c1ccccc1C(=O)OCCCC`, the AC50 was 27.5 µM (active) and 67 µM (active) and 50 µM (active); the result was inactive.
As for `COC(=O)c1ccccc1C(=O)OC`, the outcome was inactive.
